# High-throughput results from PubChem.
# PKA-R2B activ: activates the human PKA-R2B holoenzyme complex; P22694+P31323; PKA-R2B holoenzyme dissociation, Cy5-IP20 fluorescence polarization; R2B truncated from residue 108, S112A mutant; 0% DMSO only, 100% 113 µM cGMP; activation, % at 11.4 µM; actives 0.079% (n = 340,000); AID 504700;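 active means activation above a cutoff set at the mean over all compounds plus 3 SD, cut at about 18% in these data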;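 further: higher means more holoenzyme dissociation and a rise in polarization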
# Target sequence (P31323 whole entry, looked up, other chains not shown, the tested form may be a part): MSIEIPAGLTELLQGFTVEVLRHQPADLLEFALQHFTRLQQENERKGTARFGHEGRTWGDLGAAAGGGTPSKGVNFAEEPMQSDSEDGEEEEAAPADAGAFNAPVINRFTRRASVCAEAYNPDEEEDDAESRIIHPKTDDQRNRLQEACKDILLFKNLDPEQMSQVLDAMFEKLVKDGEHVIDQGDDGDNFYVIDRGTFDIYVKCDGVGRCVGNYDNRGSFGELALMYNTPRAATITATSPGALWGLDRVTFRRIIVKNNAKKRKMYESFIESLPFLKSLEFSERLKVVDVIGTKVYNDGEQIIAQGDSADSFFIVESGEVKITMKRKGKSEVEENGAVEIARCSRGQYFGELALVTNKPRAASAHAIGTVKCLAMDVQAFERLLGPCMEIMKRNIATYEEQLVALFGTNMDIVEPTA
# NR1D1 modulator: Rev-erb alpha (human) modulation | P20393 | Rev-erbα–FITC-DNA binding, fluorescence polarization, 90 min | actives 0.79% (n = 370,000) | activity, % at 10 µM;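 active means activity above about 14%, limit read from the data; passing the limit was not always enough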
# PKA-R1A act: PKA-R1A complex activation | P00514+P68181 | PKA-R1A dissociation, Cy5-IP20 fluorescence polarization; scaled: DMSO 0%, 113 µM cGMP 100% | activation, % at 11.4 µM | actives 0.083% (n = 340,000);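 active means percent activation above the mean of all tested compounds plus 3 SD, cut at about 19% in these data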;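 further: higher means more PKAc released from R1A so a rise in polarization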
# PG9 Ab binder: small molecules binding HIV-1 gp120 antibody PG9. TR-FRET gp120-PG9 antibody binding. inhibition, % at 6.7 µM. actives 0.43% (n = 360,000). AID 624416; in the data active means inhibition above about 8.5%
# PG9 binder conf: confirmation of small molecules binding HIV-1 gp120 antibody PG9 | shares compounds with PG9 Ab binder | TR-FRET PG9 antibody binding, biochemical | inhibition, % at 6.7 µM | actives 90% (n = 1,500) | AID 651571; in the data active means inhibition above about 9%
# PGV04 Ab binding: binds control antibody PGV04 in PG9 binder counter-screen | shares compounds with PG9 Ab binder | TR-FRET PGV04 antibody-gp120 binding, biochemical | inhibition, % at 6.7 µM | actives 95% (n = 1,500) | AID 651604; in the data active means inhibition above about 9.5%
# PG9 bind DR: PG9 antibody binding, dose response | shares compounds with PG9 Ab binder | TR-FRET PG9 antibody-gp120 binding inhibition | IC50, µM | 95 tested, under 10 active; in the data active means IC50 below about 10 µM
# PGV04 binding DR: counter-screen for PG9 binders: binding to control antibody PGV04. shares compounds with PG9 Ab binder. TR-FRET binding to control antibody PGV04. IC50, µM. actives 20% (n = 95). AID 651937
# PG126 DR counter: PG126 binding, dose response counter-screen. IC50, µM. actives 20% (n = 95). shares compounds with PG9 Ab binder. TR-FRET binding to antibody PG126, counterscreen
# NR1D1 mod conf: Rev-erb alpha (human) modulation, hit confirmation | shares compounds with NR1D1 modulator | activation, % at 25 µM | actives 61% (n = 3,000) | Rev-erb alpha FITC-DNA binding, fluorescence polarization, 90 min;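 active means activation at or above a set limit, or at least 3 SD above the negative control mean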
# RORg DNA counter: affects RORgamma DNA binding in a Rev-erb alpha counter-screen; actives 8% (n = 910); IC50, µM; purified RORgamma protein-FITC-DNA binding, fluorescence polarization; shares compounds with NR1D1 modulator;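 active means Compounds whose fitted half-maximal concentration for disrupting protein-DNA binding is below 10 micromolar; the record names Rev-erb in its text, so the target is in doubt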
# A number is an active result; – = inactive; · = no result shown. The list is not random: actives were taken first. Their share in the collection is about 1.2%. Unless noted, no stated cut-off is given here; in the data, active means IC50 below about 9 µM; inactive means the rest.
SMILES,PKA-R2B activ,NR1D1 modulator,PKA-R1A act,PG9 Ab binder,PG9 binder conf,PGV04 Ab binding,NR1D1 mod conf,others
Clc1ccc(CN2CCN(N=Cc3cccc(OCc4ccccc4)c3)CC2)cc1,·,–,·,·,·,·,·,
COc1ccc(-n2c(SCC(=O)Nc3cc(C)on3)nc3c([nH]c4ccccc43)c2=O)cc1,–,83,–,57,43,50,67,RORg DNA counter=–
CCn1c(=O)cc(OCC(=O)N2CCc3ccccc32)c2ccccc21,–,45,–,40,50,71,12,
CCOC(=O)c1sc(=NC(=O)c2ccc(C)cc2)n(C)c1C,–,20,–,22,22,53,–,
Cc1sc2nc(SC(C)C)nc(N)c2c1C,–,49,–,11,8.8,13,41,RORg DNA counter=–
COc1ccc(Br)cc1-c1nc2c(c(=O)[nH]c(=O)n2Cc2ccccc2)n1C,–,92,–,45,69,20,52,PG9 bind DR=9.5;PGV04 binding DR=5.1;PG126 DR counter=5.7;RORg DNA counter=–
CCN(C(=O)COC(=O)c1cc(-c2ccccc2)nc2ccc(Br)cc12)C1CCS(=O)(=O)C1 (stereo not given),–,42,–,12,23,32,43,
Cc1cc(C)c(C#N)c(SCC(=O)Nc2cccc(S(=O)(=O)N3CCCC3)c2)n1,–,21,–,37,41,65,11,
O=S(=O)(c1ccccc1Br)N(Cc1cn(CC2CCCCC2)nn1)C1CC1,·,–,·,·,·,·,·,
Cc1cc(NC(=O)COc2ccc3oc4ccccc4c3c2)no1,–,36,–,23,23,32,26,
Cc1coc2cc3oc(=O)c(CCC(=O)NCc4ccccn4)c(C)c3cc12,–,–,–,–,·,·,·,
Cc1cc(NC(=O)COC(=O)C2CC(=O)N(c3ccccc3)C2)no1 (stereo not given),–,–,–,–,·,·,·,
CCc1cc2cc(C)ccc2nc1SCC(=O)Nc1cc(C)on1,–,17,–,14,11,31,26,
CCn1c2ccccc2c2cc(NC(=O)CSc3nnnn3-c3ccccc3)ccc21,–,39,–,10,9.2,18,24,
O=C(CSc1nc2ncc(Cl)cc2[nH]1)c1c[nH]c2ccccc12,–,23,–,35,35,51,23,
CCC(=O)c1cn(CC(=O)Nc2ccc(F)cc2)c2ccccc12,–,–,–,–,·,·,·,
CC(=O)c1ccc(S(=O)(=O)Nc2cc3c(cc2C(C)=O)OCO3)cc1,–,–,–,–,·,·,·,
O=C(CSc1cc(Cl)ccc1Cl)N/N=C/c1ccc[nH]1,·,–,·,·,·,·,·,
CCn1c(=NC(=O)c2ccc(N3C(=O)CCC3=O)cc2)sc2c(OC)ccc(OC)c21,–,82,–,16,31,56,96,RORg DNA counter=–
O=C(Nc1ccc(F)cc1)Nc1cnccn1,–,–,–,–,·,·,·,
COc1ccc(C)cc1Nc1nc(-c2ccccc2O)nc2ccccc12,–,83,–,11,–,–,59,RORg DNA counter=–
Clc1cccc(CSc2ncnc3sc4c(c23)CCCC4)c1,·,–,·,·,·,·,·,
CCc1nc2ccccc2c(C(=O)OCc2nc3ccccc3c(=O)[nH]2)c1C,–,32,–,25,14,17,28,RORg DNA counter=–
CC(C)(C)C1CCc2c(sc(NC(=O)c3cccs3)c2C(N)=O)C1 (stereo not given),–,–,–,–,·,·,·,
O=C(Nc1ccccc1)Nc1nc2ncccn2c1-c1ccc(F)c(F)c1,·,–,·,·,·,·,·,
SMILES,PKA-R2B activ,NR1D1 modulator,PKA-R1A act,PG9 Ab binder,PG9 binder conf,PGV04 Ab binding,NR1D1 mod conf,others
Cc1cc(C)c2cc(C#N)c(NCCNC(=O)c3ccccc3)nc2c1,·,18,·,29,25,32,15,
Cc1cc2c(cc(C(=O)OC(C)C(=O)NCc3ccc(F)cc3)n2C)o1 (stereo not given),–,–,–,–,·,·,·,
CCCCCCCCN1C(=O)[C@@H](CC(=O)N2CCOCC2)C[C@@]2(C(=O)OC)C1=C[C@H](COCc1ccccc1)O[C@@H]2C,·,–,·,·,·,·,·,
Cn1c(SCC(=O)Nc2ccccc2)nc2c([nH]c3ccccc32)c1=O,–,21,–,8.8,–,14,16,
COc1cccc(-c2nnc3sc(-c4cccs4)nn23)c1,–,41,–,39,33,57,–,
COc1ccc(NC(=O)c2sc3nc(N4CCCC4)c4c(c3c2N)CC(C)(C)OC4)cc1,–,127,–,–,·,·,80,RORg DNA counter=–
O=c1[nH]c(SCc2ccc(Cl)cc2)nc2ccccc12,–,–,–,–,·,·,·,
NC(=O)c1nsc(C(=O)N(c2ccccc2)C(C(=O)NCc2ccc(F)cc2)c2ccc(O)cc2)c1N (stereo not given),–,20,–,9.9,–,9.8,–,
CCCNC(=O)c1ccc2c(=O)n3c(-c4ccc(C)cc4)csc3nc2c1,–,26,–,24,37,68,24,
Cn1nc(N)c2c(-c3ccc(Cl)cc3)c(C#N)c(N)nc21,–,–,–,–,·,·,·,
COc1cccc(C2c3c(ncn(-c4ccccc4)c3=N)Oc3ccc4ccccc4c32)c1 (stereo not given),·,–,·,·,·,·,·,
COC(=O)c1c(-c2ccc(F)cc2)csc1NC(=O)c1ccco1,–,27,–,12,18,25,–,
CCOC(=O)c1cccc(NC(=O)CN(C)S(=O)(=O)c2ccc(F)cc2)c1,·,–,·,·,·,·,·,
Cc1ccc(NC(=O)C2CCCN(S(=O)(=O)c3ccc4[nH]c(=O)ccc4c3)C2)cc1C (stereo not given),–,–,–,–,·,·,·,
CCCN1CCCc2ccccc21,–,–,–,–,·,·,·,
C=CCn1c(SCc2nc3ccccc3c(=O)[nH]2)nc2scc(C3CC3)c2c1=O,–,26,–,15,17,29,22,
Cc1ccc(NC(=S)NNC(=O)CSc2nc3ccccc3c(=O)n2-c2ccc(Cl)cc2)cc1,·,–,·,·,·,·,·,
